# According to ChEMBL document CHEMBL4513216, “Probing the Open Global Health Chemical Diversity Library for Multistage-Active Starting Points for Next-Generation Antimalarials” (ACS Infect Dis, 2020):
# Screen size: about 69,000 compounds; about 8,600 (12%) showed an effect of 50% or more. The list comes from a sample in which strong results are over-represented; it also holds similar structures and randomly drawn compounds.
# Test system: Plasmodium berghei
# Assay: Screen against P. berghei liver stage (PbLuc), transformed with Luciferase, at 10uM
# Format: functional, HepG2
# Details: tested at 10 uM
row,Structure (SMILES),INHIBITION [%]
1,Cc1nnc(NCc2ccccc2F)c(C#N)c1C,1.35
2,CS(=O)(=O)CCCSCc1ccc(Br)c(F)c1,-59.7
3,OC1(Cn2ccc3ncccc32)CCN(Cc2cc(F)cc(F)c2)CC1,54.4
4,CN(C)C(=O)C1CN(c2ncccn2)CCN1C (centres undefined),25.8
5,Cc1n[nH]cc1CNc1ccc2c(c1)CN(C(=O)OC(C)(C)C)CC2,80.1
6,CNS(=O)(=O)c1cccc(CNC(=O)c2cc(C)no2)c1,-4.16
7,COc1ccccc1N1CCN(C(=O)CSCC2CC2)C(C)C1 (centres undefined),51.2
8,CC(C)CNC(=O)CN1C=Nc2ccccc2S1(=O)=O,56.1
9,Cc1cnc(-c2nc(C3CCCN(Cc4ccccc4C)C3)no2)cn1 (centres undefined),25.75
10,Cn1cc(CN2CCCC23CCN(C(=O)c2cccn2C)CC3)cn1,66
11,O=C(C[C@@H]1COC[C@H]2CN(Cc3ccccc3)C[C@@H]12)N1CCCC1,41.2
12,Cc1ccnc(N2Cc3cnn(Cc4ccc(F)cc4)c3C2)n1,39.1
13,Cc1cc(C)nc(Nc2cccc(C3CCCN(C(C)C)C3)n2)n1 (centres undefined),-21.4
14,O=C1[C@@H]2CC[C@@H](CN(Cc3ccccc3OC(F)F)C2)N1CC1CC1,18.5
15,CC(=O)N1CCCN(C(=O)NCCNc2ccccn2)CC1,16.533
16,O=C(NCc1ccco1)[C@@H]1COC[C@H]2CN(c3ncc(F)cn3)C[C@H]21,3.88
17,Cc1ncc(CNC(=O)NC2CCN(C3CCCC3)CC2)s1,-53.6
18,Cc1cnc(C(=O)NCC2CCOc3ccccc3C2)cn1 (centres undefined),24.4
19,O=C(Nc1cnccn1)[C@H]1COC[C@H]2CN(c3ncc(F)cn3)C[C@H]21,67.4
20,O=C(C1CC1)N1CCCC(c2nc(O)cc(-c3ccncc3)n2)C1 (centres undefined),47.2
21,O=C(Nc1cnn(CCN2CCOCC2)c1)c1ccccc1O,55.9
22,Brc1cccc(-c2noc(CN3CCOCC3)n2)c1,43.3
23,O=C(CC1CC1)N1CC[C@H]2[C@@H]1CCC(=O)N2c1cccnc1,58.6
24,CN1CC(=O)N(c2ccsc2)CC12CCN(Cc1cnn(C)c1)C2 (centres undefined),-13
25,CSc1nc(N)cc(N2C[C@H]3CC[C@@H](C2)N(CC2CC2)C3=O)n1,-65
26,Cc1cc(NC(=O)N2CCN(c3cccs3)CC2)ccc1C(N)=O,41

row,Structure (SMILES),INHIBITION [%]
1,O=S(=O)(NCc1cccnc1OC1CCCC1)N1CCCCC1,21.9
2,CCSc1cc(C(=O)NCCNC(=O)N(C)C)ccn1,-22.8
3,Cc1cc(C)n(CC(C)Nc2ncnc3c2CCNC3)n1 (centres undefined),29.4
4,Cc1csc2c(N3CCC(NCCCc4ccncc4)CC3)ncnc12,43.5
5,COCC1CN(S(=O)(=O)N(C)C)Cc2cnn(CC3CCCC3)c21 (centres undefined),-17.1
6,CC(C)(C)CN1CCC(c2nccnc2Nc2cnccn2)CC1,-0.232
7,CNC(=O)NC(C)c1nc(-c2ccc(Br)cc2)no1 (centres undefined),47.8
8,CCc1nccn1CCCNc1nccc(-c2c(C)nn(C)c2C)n1,65.2
9,COc1cc(OC)c(C2Nc3cc(Cl)ccc3C3=NCCN32)cc1OC (centres undefined),73.9
10,CN(CC(N)=O)Cc1csc(-c2ccc(F)cc2)n1,-0.991
11,CCOCCNc1nc(C2CCCC2)nc2c1cnn2C,2.3
12,Cc1ccc(OCCCNC(=O)CN(C)c2ccc(C#N)cn2)cc1,49.3
13,CCCN1CCCN(C(=O)c2oc(C)nc2C)CC1,2.7
14,CC(C)(C)C(=O)N1C[C@H](c2ccsc2)[C@H]2CN(C3CCCC3)CC[C@H]21,34.1
15,Cc1cc(C(=O)N2CCn3cc(CN4CCOCC4)nc3C2)no1,68.4
16,Cc1ccoc1C(=O)N1C[C@H](OCC2CC2)[C@H]2OCCC[C@H]21,-31
17,COc1c(CNCc2cccc(C(=O)N(C)C)c2)c(C)nn1C,-29.8
18,Cc1cc(CN(C2CC2)C(C)C(C)C)no1 (centres undefined),-26.1
19,N#Cc1cccc(N2CCC3(CC2)Nc2ccccc2NC3=O)n1,14.3
20,CN(CCC#N)C(=O)Cn1nnnc1C(C)(C)C,61.9
21,COCCNC(=O)c1ccc(NCc2c(C)noc2C)cc1Cl,2.03
22,Cc1ccc(S(=O)(=O)N2CCOCC2C#N)c(F)c1 (centres undefined),-26.1
23,COc1cc(-n2cccc2)c(Cl)cc1C(=O)NS(C)(=O)=O,23.7
24,CCCc1cc(C(=O)NCCN2CCCS2(=O)=O)[nH]n1,-40.96
25,NC1(c2nc(-c3ccccc3)cc(=O)[nH]2)CCCC1,-13.7
26,COc1cc(O)ccc1CN1CCN(C2CCc3ccccc3C2)CC1 (centres undefined),37.6

row,Structure (SMILES),INHIBITION [%]
1,CC(NCc1ccccn1)c1cc2c(cc1Br)OCCO2 (centres undefined),47.4
2,COc1cc(C(F)(F)F)sc1C(=O)O,20.8
3,O=C(c1cncc(Br)c1)N1CCCc2c(F)cc(F)cc21,0.705
4,CCc1ccccc1NC(=O)c1cnn(C)c1C,21.5
5,Cc1noc(C)c1CN1C[C@@H](NC(=O)N(C)C)[C@H](C(C)C)C1,-9.29
6,CNC(=O)c1cn[nH]c1C1(C)CCCN(Cc2nccn2C(C)C)C1 (centres undefined),46
7,CC(=O)c1c(C)nn(S(=O)(=O)c2ccccc2)c1C,49.3
8,O=C(CN1CCCCC1)Nc1ncc(Br)cc1Br,27.8
9,CC(=O)Nc1ccc(SCC(=O)NCC2CCCO2)nn1 (centres undefined),-4.83
10,CC(C)(O)CCc1cccc(C(=O)N2CCC[C@H]2CN2CCCC2)c1,1.56
11,CCC(NC(=O)C1CCN(S(C)(=O)=O)CC1)c1ccc(C)c(C)c1 (centres undefined),58.5
12,Cc1cnc(N2CCC3(C2)C(=O)N(C)CCN3Cc2cccnc2)nc1 (centres undefined),-50.6
13,CC(C)NC(=O)[C@H]1C[C@@H]2[C@@H](C1)OCCN2CC1CC1,48.2
14,CC(=O)NCCc1ccc(S(=O)(=O)Nc2cc(F)ccc2C)s1,-12.2
15,Cc1sc(N)nc1-c1ccc(Cl)cc1,-7.77
16,CCC(=O)NCCc1cc2nc(-c3ccncc3)ccn2n1,21.4
17,O=C(c1cccnc1)N1CCC[C@]2(C[C@H](Oc3ncccc3F)CO2)C1,-7.59
18,NC(=O)c1cnc(-c2ccccc2)nc1CCNC(=O)CN1CCCC1,12.8
19,COCCN(C)c1ccc(NCc2cscn2)nc1,75.1
20,COc1cccc(Nc2nc(C3CCNCC3)c3ccccn23)c1,9.6
21,CC(C)c1ccc(/C=C/CC(=O)NC2CCS(=O)(=O)CC2)cc1,71.2
22,COC1CCN(c2cc(C(C)C)nc3ccnn23)C1 (centres undefined),7.6
23,Cn1cc(CN2CC[C@@H]3[C@H]2CCC(=O)N3c2ccccc2)cn1,-46.8
24,CC(C)C1CCN(C(=O)NCC(=O)N(C)CC(F)(F)F)CC1,34.2
25,CC(C)C(=O)N1CCCC(c2ncncc2-c2ccncc2)C1 (centres undefined),48.3
26,CCCc1nc(N2Cc3cnn(Cc4ccc(F)cc4)c3C2)no1,26.1

row,Structure (SMILES),INHIBITION [%]
1,CCOc1ccc2[nH]c(=O)c(CN3CCC(O)CC3)cc2c1,20.2
2,c1ccc2oc(CCCN3CCOC(Cn4cncn4)C3)nc2c1 (centres undefined),47.1
3,O=C(CCc1cccs1)Nc1ccnn1C1CCS(=O)(=O)C1 (centres undefined),22.6
4,COc1ncccc1CN1C[C@@H]2COC[C@]2(CNC(=O)c2ccno2)C1,29
5,Cc1cn2nc(N3CCN(Cc4cc(C)on4)CC3)sc2n1,7.08
6,O=C1NCCN1C1CCN(Cc2ccccn2)CC1,-14.2
7,CC(C)NCC1(COc2ccccc2)C[C@@H](O)[C@@H](O)C1 (some centres undefined),38.3
8,Cc1ccc2nc(C(=O)N(C)[C@@H]3CC[C@@H](N4CCCC4)[C@@H]3O)cn2c1,1.068
9,Cn1cc(CN2CCn3c(CNC(=O)c4cccn4C)cnc3C2)cn1,2.01
10,CN(C)c1nccc(C2CN(S(C)(=O)=O)C2)n1,20.2
11,CN(C)C(=O)CN1CCC2(CCN(Cc3nccs3)CC2)C1=O,-21.3
12,O=C(NCC1CC1)c1n[nH]c2c1CNCC2,-8.51
13,CSCCc1nc(-c2ccc3c(c2)OCO3)n(C)n1,25.9
14,O=S(=O)(c1ccccc1)N1CCOC(Cn2ccnc2)C1 (centres undefined),-12.3
15,COCC(=O)N1CCC(c2nc3ccc(-c4ccncc4)cn3n2)CC1,53.4
16,N#Cc1ccc(OC2CCN(C(=O)Cc3cccs3)CC2)nc1,65.7
17,CC(=O)N1N=C(c2ccncc2)OC1C(=O)N(C)CCc1ccccc1 (centres undefined),0.618
18,Cc1nc(COC[C@]23COC[C@H]2CN(Cc2ccoc2)C3)cs1,-14
19,Cc1cc(CN[C@H](C(N)=O)[C@@H](C)O)c(C)s1,38.7
20,CCCc1nc(CN2CCCN(Cc3nccn3C)CC2)no1,25.6
21,Cc1cc(=O)n(CC(=O)NCC2CCCO2)c(-c2cccc(Cl)c2)n1 (centres undefined),33.5
22,CC(=O)c1ccc(N2CCCC(CO)(CCOc3ccccc3)C2)nc1 (centres undefined),70.1
23,O=C(NC1CC1)c1ccccc1NCc1cn2cccnc2n1,-17
24,Cc1cc(C)n(C2CCCN(C(=O)CCc3nccs3)C2)n1 (centres undefined),21.6
25,O=C1CCCC2=Nc3nonc3NC(c3cc(Cl)ccc3F)C12 (centres undefined),76.8
26,CC(C)c1nnc2n1CCN(C(=O)c1cccc(S(C)(=O)=O)c1)C2,45.7
